This is an account of results in PubChem BioAssay (NCATS).

Experiment [1] in a line: Viability qHTS for spleen associated tyrosine kinase inhibitor (SYKi) naive MV4-11 cells (AID 1963823). Further: nearly all actives have a fitted effect of over 40% in size. A digest of the protocol: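 Read-out: CellTiter-Glo luminescence. Exposure: 72 hr, 37 C, 5% CO2, 95% humidity. Cells: MV4-11 without SYK inhibitor history, 500/well, qHTS format.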
A general note: qHTS replaces the single test concentration by a dilution series.

Experiment [2] can be described thus: Viability qHTS for spleen associated tyrosine kinase inhibitor (SYKi) drug resistant MV4-11 cells (AID 1963824). Further: nearly all actives have a fitted effect of over 35% in size. A digest of the protocol:
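SYK inhibitor-resistant MV4-11 AML cells, 500 per well, added to predispensed compounds and incubated 72 hr at 37 C, 5% CO2. Viability measured by CellTiter-Glo luminescence after 10 min at room temperature.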

Inconclusive results are not listed. Values without a mark were called inactive. The source made the active and inactive calls. The call rests on the fitted dose curve; in most records, active means well fitted cell-killing curve with a large enough effect; inconclusive means small, poorly fitted or top-dose-only effect, or effect the other way; inactive means no such curve, though single readings can be large or run the other way.
Potency means the concentration at half of the fitted maximal effect.

As for `C=C(C)C(=O)O[C@H]1[C@@H]2[C@H](C)C(=O)O[C@@H]2C[C@@H](C)[C@@H]2C=CC(=O)[C@]21C`, the results for the Potency in experiment [1] and in experiment [2] were 1430 nM (active) and 1140 nM (active), respectively.
`CCCCCCC(C)(C)c1cc(O)c2c(c1)OC(C)(C)C1CC=C(CO)C[C@H]21` (some centres not stated): the Potency in experiment [1] is 1180 nM (active); in experiment [2], 1660 nM (active).
Regarding `C=CC(C)(O)CC/C=C(\C)C(=O)O[C@H]1[C@H](O)[C@@H](CO)O[C@@H](OC(=O)[C@]23CCC(C)(C)CC2C2=CCC4[C@@]5(C)CC[C@H](O[C@@H]6O[C@H](CO[C@@H]7OC[C@H](O)[C@H](O)[C@H]7O[C@@H]7OC[C@@H](O)[C@H](O)[C@H]7O)[C@@H](O)[C@H](O)[C@H]6O)C(C)(C)C5CC[C@@]4(C)[C@]2(C)CC3)[C@@H]1OC1OC(C)C(O[C@@H]2OC[C@@H](O)[C@H](O[C@@H]3OC[C@@H](O)[C@H](O)[C@H]3O)[C@H]2O)C(O)C1O` (some centres not stated), the viability (% of control) in experiment [1] is 65.2% [at 9.25 µM]. For the same compound, the viability, % of control in experiment [2] was 77.8% [at 9.25 µM].
As to `CCCCCOc1cc2c(cc1-c1cc(/C=C/C(=O)O)ccc1O)C(C)(C)CCC2(C)C`, the figures for the Potency in experiment [1] and in experiment [2] were 20600 nM (active) and 23100 nM (active), respectively.
With `C=C(CO)C(=O)O[C@H]1C/C(C)=C/CC/C(CO)=C/[C@H]2OC(=O)C(=C)[C@H]12`, the Potency entry in experiment [1] and in experiment [2] was “inactive” throughout.
For `N#CC(OC1OC(COC2OC(CO)C(O)C(O)C2O)C(O)C(O)C1O)c1ccccc1` (configuration not stated), the Potency entry in experiment [1] and in experiment [2] was “inactive” in each case.
In the case of `COC[C@@H]1OC(=O)c2coc3c2[C@]1(C)C1=C(C3=O)[C@H]2CC[C@H](O)[C@@]2(C)C[C@@H]1OC(C)=O`, the Potency in experiment [1] was 8200 nM (active); in experiment [2], 6510 nM (active).
In the case of `CC(C)(O)/C=C/C(=O)[C@](C)(O)[C@H]1[C@H](O)C[C@@]2(C)[C@@H]3CC=C4[C@@H](C[C@H](O)C(=O)C4(C)C)[C@]3(C)C(=O)C[C@]12C`, the Potency is 317 nM (active) in experiment [1] and 282 nM (active) in experiment [2].
With `C=C(CO)C(=O)O[C@H]1CC(=C)[C@@H]2C[C@H](O)C(=C)[C@@H]2[C@H]2OC(=O)C(=C)[C@@H]21`, the figures for the Potency in experiment [1] and in experiment [2] were 1800 nM (active) and 1610 nM (active), respectively.
The matching figures for `COCC1OC(=O)c2coc3c2C1(C)C1=C(C3=O)C2CCC(=O)C2(C)CC1O` (configuration not stated): “inactive” and “inactive”.
Regarding `COC1CC(O[C@H]2CC[C@@]3(C)C(=CCC4C3C(O)[C@@H](O)[C@]3(C)[C@@H](C(C)=O)CC[C@]43O)C2)OC(C)C1OC1CC(OC)C(OC2OC(C)C(O)C(O)C2O)C(C)O1` (some centres not stated), the viability (% of control) in experiment [1] was 67.1% [at 9.25 µM]. Moreover, the viability, % of control in experiment [2] was 103% [at 9.25 µM].
For `COC(=O)[C@@]1(C)C(=O)C=C[C@]2(C)c3c(O)cc(C(C)C)cc3[C@H](O)[C@@H](OC(C)=O)C12` (some centres not stated), the Potency was 11200 nM (active) in experiment [1] and 8930 nM (active) in experiment [2].
In the case of `C[C@H]1O[C@@H](n2cnc3c(N)ncnc32)C[C@@H]1O`, the Potency entry in experiment [1] and in experiment [2] was “inactive” throughout.
For `CC(=O)OC1(c2ccccc2)CCN(CCc2ccccc2)CC1`, the Potency in experiment [1] is 39300 nM (active); in experiment [2], 44100 nM (active).
In the case of `COc1cc(CC(C)N)c(OC)cc1Br` (configuration not stated), the Potency is 12700 nM (active) in experiment [1] and 11300 nM (active) in experiment [2].
On to `N#CC(O[C@@H]1O[C@H](CO)[C@@H](O)[C@H](O)[C@H]1O)c1ccccc1` (some centres not stated), for which the Potency entry in experiment [1] and in experiment [2] was “inactive” throughout.
`CC(=O)O[C@H]1C[C@]2(O)[C@@H]3CC[C@@H]4C[C@@H](O)CC[C@]4(C)[C@H]3CC[C@]2(C)[C@H]1c1ccc(=O)oc1`: the results for the Potency in experiment [1] and in experiment [2] were 25.9 nM (active) and 23.1 nM (active), respectively.
With `C=C1C(=O)CC2OC2(C)CC2OC(=O)C(=C)C2C(O)C1OC(=O)/C(C)=C\C` (configuration not stated), the Potency was 508 nM (active) in experiment [1] and 570 nM (active) in experiment [2].
For the compound `CCC(C)(C#N)O[C@@H]1O[C@H](CO)[C@@H](O)[C@H](O)[C@H]1O` (some centres not stated), the Potency result in experiment [1] and in experiment [2] was “inactive” in each case.
As for `COC1C(O)C(OC2CCC3(C=O)C(CCC4C3CCC3(C)C(C5=CC(=O)OC5)CCC43O)C2)OC(C)C1OC1OC(CO)C(O)C(O)C1O` (configuration not stated), the Potency in experiment [1] is 153 nM (active); in experiment [2] it was 172 nM (active).
With `N#Cc1ccccc1-c1cc(-c2ccccn2)cn(-c2ccccc2)c1=O`, the Potency result in experiment [1] and in experiment [2] was “inactive” each time.
As for `CC[C@@H](C)[C@H]1C(=O)O[C@H](C(C)C)C(=O)N(C)[C@@H](C(C)C)C(=O)O[C@H](C(C)C)C(=O)N(C)[C@@H](C(C)C)C(=O)O[C@H](C(C)C)C(=O)N1C`, the Potency in experiment [1] is 5440 nM (active); in experiment [2], 2730 nM (active).
The matching figures for `Fc1cc(F)c2c(c1)C1C=CCC1C(c1cccnc1)N2` (configuration not stated): 3660 nM (active) and 2910 nM (active).
As to `CC(C)(O)/C=C/C(=O)[C@](C)(O)[C@H]1[C@H](O)C[C@@]2(C)[C@@H]3CC=C4[C@@H](C=C(O)C(=O)C4(C)C)[C@]3(C)C(=O)C[C@]12C`, the figures for the Potency in experiment [1] and in experiment [2] were 59.6 nM (active) and 37.6 nM (active), respectively.
As to `CN1CCCC1CCOC(c1cc2nccc(C(=O)O)c2[nH]1)c1ccccc1Cl` (configuration not stated), the Potency result in experiment [1] and in experiment [2] was “inactive” each time.
As for `C[C@]12CC[C@H](O)C[C@H]1CC[C@@H]1[C@@H]2[C@H](O)C(=O)[C@]2(C)[C@@H](c3ccc(=O)oc3)CC[C@]12O`, the values for the Potency in experiment [1] and in experiment [2] were 10.3 nM (active) and 9.2 nM (active), respectively.
